HT1080-NT tox = kills 2HG-producing HT-1080-NT fibrosarcoma cells; 1.6% of 360,000 active; Potency, µM (titrated, usually from 46.1 µM), for the others: at the top dose activity, negative = less viability, actives largely listed as cytotoxic; HT-1080-NT fibrosarcoma viability, CellTiter-Glo ATP luminescence, 48 h;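 note: NT is the 2HG producing partner of a matched IDH1 knockdown line; 0% = DMSO-treated cells and -100% = media-only wells without cells; nearly all actives have a fitted effect of over 55% in size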
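Read-out is CellTiter-Glo luminescence after 10 minutes at room temperature, following 48 hours' compound treatment of HT-1080-NT cells (750 cells/well, RPMI, 5% FBS, 37 degrees C).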
HT1080 IDH1KD tx = HT-1080 IDH1 knockdown cell toxicity (counter line) | 2% of 360,000 active | HT-1080 IDH1 knockdown viability, ATP luminescence, 48 h | Potency, µM (doses to about 46.1 µM), for the others: top-dose activity, negative = toxicity, actives largely listed as cytotoxic | AID 686971;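 note: 0% = DMSO wells and -100% = cell-free medium wells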
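HT-1080-IDH1KD cells (IDH1 knocked down), 750/well in RPMI with 5% FBS, treated with compound 48 h at 37 degrees C. Viability by CellTiter-Glo luminescence, normalised to DMSO and no-cell wells; concentration-response curves classed.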
DT40 TDP1 CPT = growth inhibition of DT40 Tdp1-/-;hTDP1 cells with camptothecin (screen for TDP1 inhibitors). chicken DT40 Tdp1-/-;hTDP1 cells + 20 nM CPT, ATP luminescence, 48 h. Potency, µM (highest dose often 46.2 µM), for the others: at the top dose activity change, negative = growth inhibition, actives largely listed as inhibitors. 12% of 420,000 active. AID 686979; note: nearly all actives have a fitted effect of over 55% in size
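Chicken DT40 Tdp1-/- cells complemented with human TDP1, 400 cells/well, exposed to compounds plus 20 nM camptothecin for at least 48 h at 37 C; viability read as ATP content by CellTiter-Glo luminescence.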
DT40 TDP1 no CPT = qHTS for Inhibitors of human tyrosyl-DNA phosphodiesterase 1 (TDP1): qHTS in cells in absence of CPT; DT40 Tdp1-/- hTDP1 cells, no CPT, ATP luminescence, 48 h; Potency, µM (titrated, usually from 46.2 µM), without a hit: at the highest dose activity change, negative = growth inhibition, usual class: inhibitors; 15% of 420,000 active; note: nearly all actives have a fitted effect of over 55% in size
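Seeded 400 DT40-hTDP1 cells/well (vehicle DMSO, no 20 nM CPT); pinned compounds; ≥48 hr at 37 °C; CellTiter-Glo luminescence as viability measure.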
KB-3-1 cytotox = KB-3-1 parental cell cytotoxicity; Potency, µM (doses to about 46.1 µM), hits mostly cytotoxic; 1.4% of 400,000 active; AID 1347075; KB-3-1 viability, CellTiter-Glo ATP luminescence, 72 h; note: nearly all actives have a fitted effect of over 60% in size
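Here the drug-naive KB-3-1 line serves as comparator for MDR sub-line selectivity; cells received compound titrations, 72 h at 37 °C, then CellTiter-Glo readout.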
KB-V1 cytotox = KB-V1 MDR subline cytotoxicity. KB-V1 MDR cells viability, CellTiter-Glo, 72 h. Potency, µM (doses to about 46.1 µM), usual class: cytotoxic. 3.4% of 400,000 active. AID 1347076; note: nearly all actives have a fitted effect of over 60% in size
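Readout: CellTiter-Glo luminescence, 10 min after addition. Cells: KB-V1 MDR subline, 72 h at 37 degrees C with compound. Analysis: corrected, normalized data fitted to concentration-effect curves.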
* marks the source's active call; other numbers are inactive results; i = inactive; ? = inconclusive; . = no result shown; [ ] = dose if it differs, or a comment. In the library only some 19% were active in any assay of this set; here they are far more common. Calls come from the whole dose curve; as a rule, active = well fitted curve in the direction sought with a large enough effect; inconclusive = small, poorly fitted or top-dose-only effect, or another doubt; inactive = no such curve, though single readings can be large; an effect the other way counts as inactive or inconclusive. Unless noted, % is set by controls: 0 for no effect and ±100 for the full control effect; potency is the fitted concentration of half-maximal effect.

SMILES	HT1080-NT tox	HT1080 IDH1KD tx	DT40 TDP1 CPT	DT40 TDP1 no CPT	KB-3-1 cytotox	KB-V1 cytotox
Cc1ccc(NC(=O)CSc2nc(=O)n(Cc3ccccn3)c3c2CCC3)cc1F	.	.	?	16µM*	i	i
CC(=O)N1c2ccccc2CC1C(=O)N1CCN(c2cccc(Cl)c2)CC1 (centres undefined)	.	.	?	-14%	i	i
CCc1ccc(NC(=O)CCn2c(-c3ccc(OC)cc3)cc(C(C)=O)c2C)cc1	.	.	16µM*	16µM*	i	i
COc1cccc(-c2nc(CS(=O)(=O)CC(=O)Nc3ccc(C)c(Cl)c3)c(C)o2)c1	.	.	-4%	-15%	i	i
COc1ccc(NC(=O)c2ccc([N+](=O)[O-])o2)cc1	-4%	?	16µM*	23µM*	8.2µM*	?
CCCCSc1nc2c([nH]1)c(=S)n(C)c(=O)n2C	2%	9%	1.3µM*	1.2µM*	7.3µM*	1.5µM*
COC(=O)c1ccc(C(=O)OC)c(NC(=S)N2CCN(c3cccc(Cl)c3)CC2)c1	-4%	-13%	-22%	?	i	16µM*
COc1ccccc1NC(=O)c1cc(S(=O)(=O)N2CCN(c3ccccc3Cl)CC2)ccc1F	.	.	?	-70%	i	i
Cc1noc(C)c1-c1ccc(C(=O)NCc2ccccc2)c2occc12	-8%	-25%	?	?	?	i
Cc1ccsc1/C=N/Nc1nc(=O)[nH]nc1C	23µM*	21µM*	21µM*	15µM*	?	?
CCCCN1C(=O)C(CC(=O)NCCc2ccccn2)CC(C(=O)N(C(C)C)C(C)C)=C1C (centres undefined)	1%	4%	1%	?	i	i
Cc1cc(C)c(S(=O)(=O)NCc2csc(C)n2)c(C)c1	3%	2%	-19%	2%	i	i
Cc1ccc(/C=N/Nc2ccc3ccccc3n2)o1	-29%	-23%	2.3µM*	4.1µM*	i	8.2µM*
COc1ccc(Nc2nnc(SC(C(=O)Nc3ccc(OC)c(Cl)c3)c3ccccc3)s2)cc1 (centres undefined)	-9%	-21%	23µM*	13µM*	i	i
COc1ccc(N(C(C)C(=O)N2CCCC2)S(C)(=O)=O)cc1 (centres undefined)	11%	8%	7%	-6%	i	i
Cc1ccc(SCCNC(=O)CN(c2cccc(C)c2C)S(C)(=O)=O)cc1	.	.	?	?	i	i
N#Cc1cc(C#N)c(SCC(=O)N2CC(=O)Nc3ccccc32)nc1N	-14%	?	21µM*	21µM*	?	i
CN(C)S(=O)(=O)c1ccc(C(=O)NCCS(=O)(=O)N2CCN(c3ccccc3)CC2)cc1	.	.	-25%	?	.	.
CC(OC(=O)c1ccc(Cl)nc1)C(=O)Nc1ccc(S(=O)(=O)N2CCCC2)cc1 (centres undefined)	-2%	3%	4%	-12%	i	?
COc1ccccc1NC(=O)Cn1c(=O)oc2ccccc21	9%	-5%	2.9µM*	2.9µM*	i	i
COc1ccccc1N1CCN(c2cc(=O)n(-c3ccccc3Cl)c(=O)[nH]2)CC1	4%	-25%	-21%	-16%	?	?
COc1cc2c(cc1OC)CN(C1CCCN(Cc3cc(Cl)ccc3O)C1)CC2 (centres undefined)	-1%	-5%	16µM*	?	i	i
CCc1nc2c(OCC(=O)C(C)(C)C)cccn2c1N(C)C(=O)c1ccc(C)cc1	13%	18%	?	?	i	i
CCOC(=O)[C@]12CCC=C1N(Cc1ccc3c(c1)OCO3)C(=O)[C@H](CC(=O)NCc1ccccc1)C2	-13%	23µM*	?	?	i	i
COc1ccccc1CN1C(=NC(=O)CCC2CCCC2)SC2CS(=O)(=O)CC21 (centres undefined)	-2%	5%	?	-14%	i	?
SMILES	HT1080-NT tox	HT1080 IDH1KD tx	DT40 TDP1 CPT	DT40 TDP1 no CPT	KB-3-1 cytotox	KB-V1 cytotox
CC(C)Cc1ccc(C(C)C(N)=Nc2ccc(O)cc2)cc1 (centres undefined)	?	21µM*	26µM*	16µM*	?	?
O=C(Nc1nnc([C@@H]2C[C@H](O)[C@@H](CO)O2)s1)Nc1cccc(Cl)c1Cl	-12%	0%	-24%	-1%	i	i
CC(=O)c1cccc(S(=O)(=O)Nc2cccc(S(=O)(=O)NC3=NCCC3)c2)c1	-1%	16%	-5%	-2%	i	i
Cc1nn(-c2ccccc2)c2c1N(CC(=O)N1CCN(c3ccc(Cl)cc3)CC1)C(=O)CS2	.	.	?	?	i	i
Cc1ccc(S(=O)(=O)Nc2cccc3c2O[C@H](CN(C)C(=O)Nc2cccc4ccccc24)[C@H](C)CN([C@H](C)CO)C3=O)cc1	-22%	-17%	21µM*	21µM*	i	i
O=C(N/N=C/c1cc([N+](=O)[O-])ccc1O)C(O)(c1ccccc1)c1ccccc1	-16%	?	?	16µM*	?	i
CCC(=O)N1CCN(c2ccc(NC(=O)COc3cccc(C)c3C)cc2)CC1	18%	-3%	?	18µM*	i	i
CCOc1ccccc1NC(=O)c1cccc(S(=O)(=O)N(Cc2ccccc2)c2ccccc2OC)c1	0%	4%	21µM*	16µM*	i	8.2µM*
CCOC(=O)c1c(C)oc2ncnc(Nc3ccc(OC)cc3OC)c12	.	.	15%	5%	i	?
COCC(C)n1c(SCc2nc(N)nc(Nc3ccccc3C)n2)nc2ccccc2c1=O (centres undefined)	-7%	-5%	16µM*	?	i	i
c1ccc(COc2ncnc3c2ncn3CCCNCC(c2ccccc2)c2ccccc2)cc1	16µM*	?	26µM*	16µM*	?	?

Screens as filed in PubChem.
